# From PubChem BioAssay (Tox21)
# Results filed as inconclusive are left out. Activity calls are given as the source filed them. Calls come from the whole dose curve.
# Assay: qHTS assay for small molecule agonists of the p53 signaling pathway - cell viability (AID 651633); note: nearly all actives have a fitted effect of over 30% in size;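 for activity change, negative = cytotoxicity: p53RE-bla HCT reporter cells with a stable beta-lactamase p53 reporter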
# Settings: p53RE-bla HCT-116 viability, ATP luminescence, 16 h; series mostly up to 83.3 µM; activity change, negative = cytotoxicity: at the top concentration
# Description: National Center for Advancing Translational Sciences [NCATS]
# NIH Chemical Genomics Center [NCGC]
# U.S. Environmental Protection Agency [EPA]
# National Institutes of Environmental Health Sciences [NIEHS]
# National Toxicology Program [NTP]
# U.S. Food and Drug Administration [FDA]
# p53, a tumor suppressor protein, is activated following cellular insult, including DNA damage and other cellular stresses. The activation of p53 regulates cell fate by inducing DNA repair, cell cycle arrest, apoptosis, or cellular senescence. The activation of p53, therefore, is a good indicator of DNA damage and other cellular stresses. […] The activation of the reporter gene under culture conditions can be detected by fluorescence intensity. This cell line was used to screen the Tox21 compound library in a 1536-well plate format and to identify agonists that activate the p53 signaling pathway.
# Tox21 Assay Protocol Summary:
# The p53RE-bla cells were dispensed at 4,000 cells/5 ul/well in 1536-well black wall/clear bottom plates using a Multidrop dispenser. After the assay plates were incubated at a 37 C/5% CO2 incubator for 5 hours, 23 nL of compounds dissolved in DMSO, positive controls or DMSO only was transferred to the assay plate by a pin tool. The plates were incubated at 37 C for 16 hours. After 1 uL of LiveBLAzerTM B/G FRET substrate was added using a Flying Reagent Dispenser, the plates were incubated at room temperature for 2 hours, and fluorescence intensity was measured by an Envision plate reader.
# For cell viability readout that measures cytotoxicity, 4 ul/well of CellTiter-Glo reagent was added into the assay plates using a Flying Reagent Dispenser. After 30 min incubation at room temperature, the luminescence intensity in the plates was measured using a ViewLux plate reader.
# % is set by controls: 0 for no effect and ±100 for the full control effect; potency is the fitted concentration of half-maximal effect.
SMILES,"activity change, negative = cytotoxicity",Potency
CCc1ccccc1N,11.5% (inactive),–
O=C1NC(=O)C(=O)C(=O)N1,-11.6% [at 95.3 µM] (inactive),–
CCN(C(C)=O)c1cccc(-c2ccnc3c(C#N)cnn23)c1,9.92% (inactive),–
COc1ccc(C(=O)c2c(C)n(CCN3CCOCC3)c3ccccc23)cc1,-7.7% (inactive),–
Nc1cccc2ccccc12,–,inactive
CCCC1CCCCN1 (stereo not given),13.4% (inactive),–
Cc1ccccc1,–,inactive
FC(F)OC(F)(F)C(F)Cl (stereo not given),–,inactive
Cc1nnc(-c2ccccc2)c(=O)n1N,-20.6% (inactive),–
C=CCOCC1CO1 (stereo not given),-7.98% (inactive),–
COc1ccc(C(O)(c2cncnc2)C2CC2)cc1 (stereo not given),8.49% (inactive),–
NP(N)(=O)NC(=O)c1ccc(F)cc1,11.4% (inactive),–
CCCC[N+](CCCC)(CCCC)CCCC,-11.4% (inactive),–
CCCBr,15.4% (inactive),–
CC(C)[C@@H](C(=O)O[C@@H](C#N)c1cccc(Oc2ccccc2)c1)c1ccc(Cl)cc1,-20.1% [at 95.3 µM] (inactive),–
CC(C)(C)NCC(O)c1cc(Cl)c(N)c(C(F)(F)F)c1 (stereo not given),-13.1% (inactive),–
CC(C)(C)N(NC(=O)c1ccc(Cl)cc1)C(=O)c1ccccc1,8.51% (inactive),–
CCCCC(CC)COC(=O)c1c(Br)c(Br)c(Br)c(Br)c1C(=O)OCC(CC)CCCC (stereo not given),15.4% (inactive),–
CC(C)c1ccc(OP(=O)(Oc2ccc(C(C)C)cc2)Oc2ccc(C(C)C)cc2)cc1,-19.1% [at 95.3 µM] (inactive),–
CC[N+]1(CCOC(=O)C(O)(c2ccccc2)c2ccccc2)CCCCC1,9.34% (inactive),–

SMILES,"activity change, negative = cytotoxicity",Potency
CCCCNC(=O)OCC#CI,–,60.8 µM (active)
O=C(O)c1cc(Cl)ccc1Cl,5.91% (inactive),–
C=CCc1ccc(OC(=O)Cc2ccccc2)c(OC)c1,-5.92% (inactive),–
CCCCCBr,8.93% [at 95.3 µM] (inactive),–
NCCc1cc(O)c(O)cc1O,11.8% (inactive),–
O=C(NC(=O)c1cc(F)c(F)cc1Cl)Nc1cc(F)ccc1N1CCC(C(=O)O)CC1,18.3% (inactive),–
O=C(Cl)OCCOCCOC(=O)Cl,11.3% (inactive),–
N#CC(C#N)=Cc1ccc(O)c(O)c1,-19% (inactive),–
CCC1(CCC(C)C)C(=O)NC(=O)NC1=O,-6.04% (inactive),–
C=CCc1ccccc1O,10.3% (inactive),–
CCCCCCCCCCCCCCCl,-15.7% [at 95.3 µM] (inactive),–
Clc1ccc2ccccc2c1,-21.9% [at 95.3 µM] (inactive),–
CCOC(=O)NC(O)C(Cl)(Cl)Cl (stereo not given),5.06% (inactive),–
O=C1CC[C@@]2(O)[C@H]3Cc4ccc(O)c5c4[C@@]2(CCN3CC2CC2)[C@H]1O5,17.2% (inactive),–
NNCCO,20.8% (inactive),–
c1ccc2sc(SNC3CCCCC3)nc2c1,–,inactive
c1ccc2c(c1)-c1cccc3cccc-2c13,–,inactive
OCC1CO1 (stereo not given),–,inactive
Cc1cccc(C)c1NC1=NCCCS1,14.6% (inactive),–
C=CC(C)(CCC=C(C)C)OC(=O)c1ccccc1N (stereo not given),17.1% [at 95.3 µM] (inactive),–
